Only some compounds are listed: those with a hit (about 3.6% of all), similar ones and a draw of the others.
Hsp90 Hop PPI: changes Hsp90-Hop TPR2A binding signal, up or down. AlphaScreen TPR2A-His6 binding biotin-Hsp90 C-terminal peptide. Potency, µM (top dose mostly 57 µM), inactives show top-dose activity change, negative = inhibition. 71,000 tested, 0.44% active. AID 595; active = well fitted curve in either direction with a large enough effect; inconclusive = small, poorly fitted or top-dose-only effect, or another doubt; note: % is set by controls: 0 for no effect and ±100 for the full control effect
15-hLO inh: inhibitors of human 15-lipoxygenase (ALOX15); P16050; purified 15hLO-1, xylenol orange hydroperoxide absorbance; Potency, µM (highest dose often 57.1 µM), for the others: at the highest dose activity change, negative = inhibition, usual class: inhibitors; 74,000 tested, 1.4% active; note: % is set by controls: 0 for no effect and ±100 for the full control effect; nearly all actives have a fitted effect of over 55% in size
Target sequence (P16050 whole entry, looked up): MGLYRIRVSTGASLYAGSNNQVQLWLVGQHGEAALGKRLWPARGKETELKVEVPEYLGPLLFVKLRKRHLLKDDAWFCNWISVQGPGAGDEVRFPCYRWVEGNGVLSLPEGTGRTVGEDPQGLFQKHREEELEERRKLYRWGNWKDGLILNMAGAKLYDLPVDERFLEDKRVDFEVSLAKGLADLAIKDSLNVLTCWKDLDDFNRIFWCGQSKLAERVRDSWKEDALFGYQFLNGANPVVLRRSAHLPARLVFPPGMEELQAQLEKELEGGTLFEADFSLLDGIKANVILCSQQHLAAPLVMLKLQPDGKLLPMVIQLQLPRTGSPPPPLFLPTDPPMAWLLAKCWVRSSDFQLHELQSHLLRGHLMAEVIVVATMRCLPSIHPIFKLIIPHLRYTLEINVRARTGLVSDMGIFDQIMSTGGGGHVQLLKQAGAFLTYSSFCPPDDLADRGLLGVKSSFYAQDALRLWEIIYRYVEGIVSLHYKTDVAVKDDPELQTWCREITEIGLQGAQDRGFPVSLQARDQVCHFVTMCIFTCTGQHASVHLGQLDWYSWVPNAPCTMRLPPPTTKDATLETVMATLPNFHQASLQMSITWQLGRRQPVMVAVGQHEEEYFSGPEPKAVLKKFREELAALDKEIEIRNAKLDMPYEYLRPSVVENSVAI
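Purified human 15hLO-1 (40 nM final) in 25 mM Hepes pH 7.5, 0.01% Triton X-100 was preincubated with compound 15 min at room temperature, then reacted 6 min with 50 uM arachidonic acid; hydroperoxide detected by Fe-XO, 573/405 nm absorbance ratio.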
IkB sig inh: IkB pathway inhibition in ABC-DLBCL cells; AID 445; ABC-DLBCL IkBa-CBG/CBR dual luciferase ratio, 4 h; response scale: scaled: untreated 0%, proteasome inhibitor 100%; 110,000 tested, 0.04% active; Potency, µM (titrated, usually from 57.1 µM), inactives show at the top dose IkBa stabilization activation; active = well fitted curve in the direction sought with a large enough effect in the signal ratio, not every such curve was filed as active; inconclusive = small, poorly fitted or top-dose-only effect, or a change in a side signal; the % refers to the signal ratio;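 note: the direction sought is a rising ratio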
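Curves were fitted separately to fusion (green), unfused (red) and ratio luminescence, then classed by r2, magnitude and activity. Cells: OCI-Ly3, 4 h compound plus doxycycline at 37C; 10 uM MG-132 defined full response.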
CRE Fsk mod: modulators of forskolin-stimulated CRE signaling in CHO cells; CHO CRE-bla reporter (cAMP response element driving beta-lactamase), forskolin EC10, beta-lactamase ratio; Potency, µM (top dose mostly 38.2 µM), without a hit: at the top dose activity change, negative = inhibition, hits mostly activators; 71,000 tested, 2.5% active; AID 662; active = well fitted activation curve with a large enough effect in the signal ratio, with a control signal flat, not every such curve was filed as active; inconclusive = small, poorly fitted or top-dose-only effect, or effect the other way, or a change in a side signal; the % refers to the signal ratio; note: % of control where 0% means no effect
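Reporter-gene assay: CHO cells with beta-lactamase behind cAMP responsive elements, co-treated with compound and EC10 NKH 477 for 3 hours at 37 degrees Celsius. Activity came from the 460/530 nm CCF4 emission ratio.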
Tau fil binding: binds recombinant human tau filaments | P10636 | recombinant tau filaments, thioflavin S fluorescence, 15 h; filaments grown with octadecylsulfate alongside compound | Potency, µM (series often up to 57.1 µM), inactives show top-dose activity change, negative = inhibition | 71,000 tested, 2% active | AID 596;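 note: % is set by controls: 0 for no effect and ±100 for the full control effect; actives lower thioflavin S fluorescence by blocking filaments or displacing dye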
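His-tagged recombinant human tau (exons 2, 3 and 10 included), 1 uM, was induced to fibrillize by 30 uM sodium octadecylsulfate with compound present. After 15 h at 37 C, thioflavine S fluorescence (ex 450, em 510 nm) was read.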
Numbers without * were called inactive; i = inactive; ? = inconclusive; . = not tested or not shown; [ ] = dose if it differs, or a comment. Unless noted, calls come from the whole dose curve; as a rule, active = well fitted curve in the direction sought with a large enough effect; inconclusive = small, poorly fitted or top-dose-only effect, or another doubt; inactive = no such curve, though single readings can be large; an effect the other way counts as inactive or inconclusive. Potency is the fitted concentration of half-maximal effect.

SMILES	Hsp90 Hop PPI	15-hLO inh	IkB sig inh	CRE Fsk mod	Tau fil binding
Cc1cc2n(n1)C(c1sccc1C)Nc1ccccc1-2 (stereo unspecified)	?	-1.3%	0.9%	?	23.2%
COCCNc1ncnc2ccc(-c3ccc(N(C)C)cc3)cc12	-10.2%	-9.6%	-2.3%[11.4 µM]	22.0%	15.8µM*
COc1ccc(NCc2nnc(SCC(=O)Nc3cc(C(F)(F)F)ccc3Cl)o2)cc1	?	-15.7%	0.4%	-4.0%	20µM*
COc1ccc(-c2nnc(Nc3nc4c(OC)cccc4s3)o2)cc1	-8.7%	3.4%	?	12.6µM*	421.2%
COCCNC(=O)c1cc2c(=O)n3cccc(C)c3nc2n(Cc2ccncc2)c1=N	-5.3%	-0.2%	-1.0%	4.0%	-6.0%
COCC(=O)N1CCC2(CC1)CN(Cc1nccs1)C2	5.8%	-13.2%	-4.4%[11.4 µM]	-4.2%	11.4%
Cc1c(C(=O)O)c2cc(O)ccc2n1-c1ccccc1	-4.1%	1.4%	5.0%	-3.5%	-13.1%
COc1cc(NC(=O)c2cc3c(C)nc4ccccc4c3o2)cc(OC)c1OC	-4.8%	-11.1%	12.8%	1.58µM*	457.7%
COc1ccc(-c2nc(C)c(CCNC(=O)c3ccccc3Br)s2)cc1OC	.	.	0.7%	.	.
COc1cccc(NC(=O)c2cc3c(-c4ccc(Cl)cc4)nn(C)c3s2)c1	.	.	0.3%	.	.
COc1ccc(-c2nn3c(-c4ccco4)nnc3s2)cc1OC	-8.1%	-14.2%	-7.2%	6.31µM*	19.2%
CCn1c2ccccc2c2nnc(SCC(=O)NCc3cccs3)nc21	-2.3%	-16.1%	-0.3%	10µM*	-12.8%
CC(C)CCNC(=O)CN1C(=O)COc2ccc(S(=O)(=O)N3CCOCC3)cc21	.	.	2.7%	.	.
O=C(O)CCCNc1cc(N2CCC3(CC2)OCCO3)c2noc3c2c1C(=O)c1ccccc1-3	3.16µM*	?	?	10µM*	15.8µM*
O=C(Cn1c(-c2ccccc2)noc1=O)Nc1ccc(N2CCCCCC2)cc1	?	?	4.5%	-0.1%	12.6µM*
COc1ccccc1N1C(=O)c2ccccc2NC1c1ccncc1 (stereo unspecified)	-2.9%	20µM*	0.5%	-0.5%	-4.0%
COc1ccc(CNc2nc(-c3cccc(NS(C)(=O)=O)c3)nc3ccccc23)c(OC)c1	-10.5%	-5.6%	-3.2%[11.4 µM]	?	-19.0%
COC(=O)c1ccc(C(NC(=O)OCc2ccccc2)/C(=C/[C@@H](C)C(=O)NCc2cc(C)on2)c2cccnc2)cc1 (stereo partly specified)	1.0%	-5.7%	.	-13.0%	5.9%
CSc1c(C#N)c(N)c(C#N)c2c1COC(C)(C)C2	6.3%	-1.5%	0.7%	3.98µM*	-4.8%
COc1cc(NC(=O)Cn2nnnc2-c2ccccc2F)cc(OC)c1OC	.	.	0.1%	.	.
Cc1ccc(C(=O)Nc2ccc3c(c2)OCO3)o1	-5.8%	-8.5%	0.0%	-8.6%	20µM*
O=C(Nc1cccc2nsnc12)C1CC(=O)N(c2ccccc2)C1 (stereo unspecified)	-1.8%	-21.7%	2.9%	-21.5%	20µM*
CCOC(=O)C1CCN(C(c2ccccc2OC)c2c(O)cc(C)n(CCOC)c2=O)CC1 (stereo unspecified)	.	.	0.7%	.	.
COC(=O)c1ccc2c(=O)n(CC3CCCO3)c(SCC(=O)Nc3ccccc3OC)nc2c1 (stereo unspecified)	2.1%	-10.8%	4.9%	12.6µM*	9.6%
CC(=O)O[C@]1(C)CC[C@]23CC1C(C)(C)C2CC[C@@H]3C (stereo partly specified)	.	25.1µM*	.	.	.
CCOc1ccc(-c2nnc(SCC(=O)Nc3ccc(C)cc3C)o2)cc1	.	.	0.3%	.	.
O=C1NC(c2ccco2)Nc2ccccc21 (stereo unspecified)	-8.5%	-16.0%	-2.1%	2.4%	-19.5%
COc1ccc(CNC(=O)CSc2ncc3c(n2)-c2cc(Cl)ccc2N(C)S3(=O)=O)cc1	.	.	-2.2%	.	.
CCN1c2ccccc2NC2C1C(C(C)=O)C(=O)N2c1ccc(Cl)cc1 (stereo unspecified)	-27.3%	-24.3%	?	?	-29.4%
